Screening results (PubChem)
The list is a sample of the results.
aSyn 5UTR act = Activators via SNCA 5'UTR binding, MLPCN. alpha-synuclein 5'UTR reporter, activators screen. activity score, % (tested at 7.5 µM), hits read low. 300,000 compounds, 7.1% hits; in the data active = activity score below about -60%
The depositor's hits bear a star.

SMILES | aSyn 5UTR act
Clc1ccc2nc(N3CCN(c4ccccc4)CC3)sc2c1 | -109*
Cn1ccsc1=NC(=O)c1ccc(Cl)cc1 | -197*
O=C(N/N=C/c1ccc2c(c1)OCO2)c1ccc(Br)o1 | -250*
CN(C)/C=N/c1nc2ccc3c(c2s1)CCCC3 | -138*
COc1ccc(Sc2nnc(Cc3ccccc3)c3ccccc23)cc1 | -73*
Nc1ccc(C(=O)OCc2nc3c(ccc4ccccc43)[nH]2)cc1 | -116*
COC(=O)c1c(NC(=O)CN2CCOCC2)sc2c1CCC(C)C2 (stereo unspecified) | -123*
COc1ccc2nc3sc(C(=O)NCCN4CCc5ccccc5C4)cc3cc2c1 | -69*
COCCNC(=O)c1ccc2c3n(nc2c1)-c1ccc(Cl)cc1CO3 | -164*
COc1ccc2c(c1)O[C@@H](c1cccc(C(F)(F)F)c1)[C@H](O)C2=O | 62
O=C(N/N=C/c1cc(Br)cs1)c1c[nH]c2ccccc12 | -68*
Cc1ccc2c(c1)C(N1CCCC1=O)CC(c1ccco1)N2 (stereo unspecified) | -171*
C/C(=N\Nc1ccc([N+](=O)[O-])cc1)c1cccc(N)c1 | -199*
Cc1cc(C)c2nc(SCC(=O)N3CC(=O)Nc4ccccc43)c(C#N)cc2c1 | 67
Cc1ccc(NC(=S)NCCc2ccccc2)nc1 | -99*
Cc1cccc(NCc2ccc(N(C)C)cc2)n1 | -72*
COc1ccccc1Nc1nc2ccccc2n1C | -122*
COC(=O)c1sc(NC(=S)NC(=O)c2ccccc2Cl)nc1C | -146*
Cc1nc2cc(NC(=O)N3CCC(c4ccccc4)C3)ccc2n1C (stereo unspecified) | -104*
Cn1c(-c2ccc3nc(N)sc3c2)nc2cc(N)ccc21 | -72*
O=C(NC(=S)Nc1ncccn1)c1ccc(Cl)cc1Cl | -165*
COc1ccc(-n2ncc3c(NCCN4CCOCC4)ncnc32)cc1 | -69*
Clc1cccc(Cl)c1/C=C/c1nc2ccccc2[nH]1 | -149*
Nc1ccc(Nc2nc(-c3ccncc3)cs2)cc1 | -135*
Cc1ccccc1OCC(O)Cn1c(=N)n(Cc2ccccc2)c2ccccc21 (stereo unspecified) | 113
SMILES | aSyn 5UTR act
CCOC(=O)N=Nc1c2ccccc2c2nc3no[nH]c3nc12 | 119
CCCc1nn(C)c(C(=O)Nc2ccc(CC)cc2)c1Cl | -74*
COc1ccc(-c2csc(NC(=O)c3ccccc3NS(=O)(=O)c3ccc(F)c(F)c3)n2)cc1 | 74
COc1ccc(C(=O)Nc2cccc([N+](=O)[O-])c2)cc1Br | -85*
COc1cccc(C(=O)Nc2cc3c(cc2C(C)=O)OCCO3)c1 | -72*
O=C(O)c1ccc(/C=N/Nc2ncc(Cl)cc2Cl)cc1 | -72*
CCOc1ccc(Nc2n[nH]c(=S)s2)cc1 | -112*
O=C(Nc1ccc(F)cc1)N1CCc2ccccc2C1 | -203*
CCOC(=O)c1c(-c2ccccc2)nc2cc(C)ccn12 | -104*
Brc1ccc(-c2nc(-c3ccncc3)no2)cc1 | -184*
Cc1nc2ccccc2c(=O)n1NC(=O)/C=C/c1ccccc1Cl | -138*
COc1cc(C(=O)Nc2ccc(C)cc2)c2ccccc2n1 | 82
Cc1ccc(C)c(NC(=O)c2cc(-c3cc(C)c(C)cc3O)n[nH]2)c1 | -233*
CCOc1ccc2nc(N3CCCC(C(=O)NCCCN4CCCCC4)C3)sc2c1 (stereo unspecified) | -86*
COc1ccc2cc1Oc1ccc(cc1)C[C@H]1c3c(cc4c(c3Oc3cc5c(cc3OC)CCN(C)[C@@H]5C2)OCO4)CCN1C | 109
COc1nc(-c2ccccc2)cc(-c2ccc3c(c2)OCO3)c1C#N | 64
C(=N\Nc1ncnc2ccccc12)/c1ccccc1 | -212*
Cn1nc(-c2ccc(Cl)cc2)c2cc(C(=O)N3CCN(c4ccccc4)CC3)sc21 | -65*
CC(C)(C)c1ccc(S(=O)(=O)NCC(=O)Nc2ccc(-c3nc4ccccc4s3)cc2)cc1 | -101*
Cc1n[nH]c(=S)n1/N=C/c1ccc(OCc2ccc(Cl)cc2Cl)cc1 | -82*
CC1CC(C)CN(C(=O)c2cc3ccccc3o2)C1 (stereo unspecified) | -70*
COc1ccccc1-c1cc(C(=O)NC(C)C)no1 | -265*
O=C(OCc1nnc(-c2ccccc2)o1)C12CC3CC(CC(Br)(C3)C1)C2 | -105*
O=C(CN1CCC(NC(=O)c2cccc(F)c2)CC1)Nc1ccc(Br)cc1 | 68
CC(C)(C)c1ccc(C(=O)Nc2ccccc2Cl)cc1 | -88*
SMILES | aSyn 5UTR act
CCCC(=O)N=C1SC2CS(=O)(=O)CC2N1c1ccc(-c2nc3ccc(C)cc3s2)cc1 (stereo unspecified) | -132*
CCOC(=O)c1ccc(N/C=C/C(=O)C(C)(C)C)cc1 | -137*
Oc1ccc(N=Nc2n[nH]c(-c3ccccc3)n2)cc1 | -85*
Cc1ccc(NC(=O)C2C3/C=C\CCCCC32)cc1 (stereo unspecified) | -83*
O=C1NC(=S)N/C1=C/C=C/c1ccccc1 | -92*
CCOc1ccc(S(=O)(=O)N2c3ccccc3CC2C)cc1 (stereo unspecified) | 93
COc1ccc(N2CCN(C(=O)C3(C)CC3(Cl)Cl)CC2)cc1 (stereo unspecified) | -82*
COC(=O)c1ccc(N=NN2CCCCCC2)cc1 | -134*
Cc1ccc(CN(C(=O)c2cc3ccccc3oc2=O)C2CCS(=O)(=O)C2)cc1 (stereo unspecified) | -104*
c1ccc2[nH]c(SCc3cscn3)nc2c1 | -104*
Cc1ccc(Cn2c(O)c(N=NC(=S)Nc3ccccc3F)c3cc(S(=O)(=O)N4CCOCC4)ccc32)cc1 | 66
COc1ccc(Nc2cccc3ccccc23)cc1 | -72*
